Bioassay records: PubChem, several laboratories
This is a sample that favours compounds with a hit; in the whole collection about 4.2% have one here.
GDH-TPI counter-1 – GDH-TPI coupling enzyme inhibitors, primary screen, artefact control for M. tuberculosis FBA inhibitor project, biochemical, absorbance, full deck; GDH-TPI coupled enzyme counterscreen, NADH absorbance; inhibition, % at 4.8 µM; 360,000 tested, 1.2% active; AID 588335, 2011; in the data active = inhibition above about 30%;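 note: 0% = DMSO wells and 100% = wells lacking the enzyme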
RecA splice inh – Mtb RecA intein splicing inhibitors, primary screen, biochemical, fluorescence, HTS | inhibition, % (test concentration not listed) | cell-free RecA intein splicing | Protein RecA (Mycobacterium tuberculosis (strain ATCC 25618 / H37Rv)), P9WHJ3 | 290,000 tested, 0.75% active | AID 2221, 2009; in the data active = inhibition above about 30%;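 note: 0% = vehicle wells and 100% = reference inhibitor control wells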
Target sequence (P9WHJ3 whole entry, looked up, canonical isoform): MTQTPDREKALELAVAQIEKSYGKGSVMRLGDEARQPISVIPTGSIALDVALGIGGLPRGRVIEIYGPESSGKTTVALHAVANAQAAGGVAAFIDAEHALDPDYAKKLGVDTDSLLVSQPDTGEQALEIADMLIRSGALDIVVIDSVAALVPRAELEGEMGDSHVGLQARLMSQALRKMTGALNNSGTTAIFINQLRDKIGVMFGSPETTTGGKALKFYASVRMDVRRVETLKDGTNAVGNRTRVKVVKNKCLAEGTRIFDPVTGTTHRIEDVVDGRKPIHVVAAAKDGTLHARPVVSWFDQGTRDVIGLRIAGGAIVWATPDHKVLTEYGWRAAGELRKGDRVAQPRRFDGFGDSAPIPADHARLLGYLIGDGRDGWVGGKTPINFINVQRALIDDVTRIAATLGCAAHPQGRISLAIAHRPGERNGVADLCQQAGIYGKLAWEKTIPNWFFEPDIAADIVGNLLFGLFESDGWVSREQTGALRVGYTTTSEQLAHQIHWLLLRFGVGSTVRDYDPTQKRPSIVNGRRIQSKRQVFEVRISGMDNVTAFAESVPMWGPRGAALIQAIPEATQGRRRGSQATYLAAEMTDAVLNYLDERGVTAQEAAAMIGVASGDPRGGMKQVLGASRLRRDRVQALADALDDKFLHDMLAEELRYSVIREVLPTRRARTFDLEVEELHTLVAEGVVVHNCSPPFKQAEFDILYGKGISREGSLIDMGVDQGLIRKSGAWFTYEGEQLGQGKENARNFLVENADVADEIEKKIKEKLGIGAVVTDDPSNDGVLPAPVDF
FBA Mtb inh – Mtb FBA enzyme inhibitors, primary screen, biochemical, fluorescence, strain H37Rv; 360,000 tested, 2.3% active; inhibition, % at 1 µM; Fructose-bisphosphate aldolase (Mycobacterium tuberculosis (strain ATCC 25618 / H37Rv)), …; purified M. tuberculosis FBA, fluorescence read-out; AID 588726, 2011;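 note: 0% = vehicle and 100% = reference inhibitor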
PrPC TRFRET – inhibitors of human cell surface prion protein PrPC, primary screen, cell-based, TR-FRET; Major prion protein (Homo sapiens), P04156; TR-FRET read-out; inhibition, % at 13.8 µM; 370,000 tested, 0.43% active; AID 720596, 2013; in the data active = inhibition above about 24%; note: 0% = median of the test wells and 100% = reference compound wells
BJeLR viability – MLPCN primary cell-based screen for lethality selective to Ras in HRASV12 cells; BJeLR (HRASV12) viability, CellTiter-Glo ATP luminescence, 48 h; inhibition, % (test concentration not listed); 300,000 tested, 0.17% active; in the data active = inhibition above about 50%
Mtb FBA confirm – M. tuberculosis aldolase blockers, biochemical, fluorescence, strain H37Rv, confirmation | inhibition, % at 1 µM | AID 651616, 2012 | purified M. tuberculosis FBA, fluorescence read-out | 5,600 tested, 78% active | shares compounds with FBA Mtb inh;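 note: 0% = vehicle wells and 100% = reference inhibitor wells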
GDH-TPI counter-2 – GDH-TPI coupling enzyme inhibitors, artefact control for M. tuberculosis FBA inhibitor project, biochemical, fluorescence, high throughput; shares compounds with FBA Mtb inh; GDH-TPI coupled enzyme counterscreen; inhibition, % at 1 µM; 5,600 tested, 81% active; AID 652141, 2013; in the data active = inhibition above about 10%
* marks the source's active call; other numbers are inactive results; / = no result shown; + = active, no number. Cut-off read from the data, not from the text of the source, unless noted: active = inhibition above about 27%; inactive = the rest.

SMILES	GDH-TPI counter-1	RecA splice inh	FBA Mtb inh	PrPC TRFRET	BJeLR viability	Mtb FBA confirm	GDH-TPI counter-2
Cc1ccc(N2CC(=O)N(NC(=O)c3sc4nc(C)cc(C)c4c3N)CC2=O)cc1	6	-7	48*	-8	5	59*	47*
COc1ccc(NC(=O)C2Cc3c(-c4ccc5c(c4)OCO5)ccnc3O2)cc1OC (stereo unspecified)	6	/	48*	11	/	27*	19*
CNC(=O)c1cc(C(=O)c2ccc(F)cc2Cl)c[nH]1	2	-1	2	11	0	/	/
O=c1oc(-c2cccs2)nc2ccccc12	17	17	-9	3	3	/	/
CCC(=O)NC(C)c1cc(Cl)c2ccccc2c1O (stereo unspecified)	-4	/	9	0	/	/	/
CC1(C)Oc2cc3oc(=O)ccc3c3c2C2C1CCC(C)(O3)C2O (stereo unspecified)	19	/	29*	0	/	154*	121*
O=c1cc(/C=C/c2c(F)cccc2Cl)[nH]c2ccccc12	14	-13	45*	6	17	53*	33*
Cn1c2ccccc2c(=O)c2cc(C#CC3=CCCCC3)ccc21	15	/	86*	-12	/	151*	113*
O=C(CSc1nnc(-c2cccnc2)n1-c1ccccc1)Nc1cccc2ccccc12	/	/	/	6	/	/	/
Cc1ccc(C(=O)N/N=C/c2cn(Cc3ccccc3)c3ccccc23)cn1	24	0	-2	16	-3	/	/
Cn1c(=O)c2cc(NC(=O)Cc3cccnc3)ccc2n1-c1ccc2ccccc2c1	8	/	3	1	/	/	/
CCC(C)n1c(-c2cccs2)nc2nc3ccccc3nc21 (stereo unspecified)	13	-16	53*	-11	-8	102*	76*
Cc1cc(C)n2c(nc3ccccc32)c1C(=O)NCc1ccccc1	7	-2	48*	-1	8	23	15*
CN/C=C1\C(=O)C(C)(C)Oc2ccc3ccc(=O)oc3c21	11	-1	-4	-16	1	/	/
COCCCn1c2nc3ccccc3nc2c2c(=O)n(CC3CCCO3)cnc21 (stereo unspecified)	21	-7	79*	-9	17	0	-2
Cn1c(SCc2cccc(C#N)c2)nc2ccccc2c1=O	5	-1	29*	6	12	8	7
CC1=CC2=NC(=O)CC(C)(C(=O)N(CC(=O)NC(C)C)C3CCCC3)N2C=C1 (stereo unspecified)	/	-2	/	/	-6	/	/
CC(C)c1c(C(=O)N/N=C/c2ccc3c(c2)OCO3)nnn1-c1nonc1N	9	-1	0	0	10	/	/
Cc1ccc(NS(=O)(=O)c2ccc(Br)cc2)nc1	-3	-1	28*	3	-7	+	+
Cc1ccc2nc(CN(C)C(=O)[C@H]3O[C@@H](n4cnc(C(N)=O)n4)[C@H](O)[C@@H]3O)[nH]c2c1	/	/	/	-5	/	/	/
COc1ccc(OC)c2c1CCC2=O	9	0	30*	8	-4	71*	51*
COC(=O)C[C@H]1CC[C@@H]2[C@H](COc3ccc(NC(=O)c4cnccn4)cc3C(=O)N2C)O1	/	/	/	1	/	/	/
Cc1nc2cc(-c3ccccc3)[nH]n2c(=O)c1C	6	-2	33*	-3	2	95*	62*
CN(C)S(=O)(=O)c1ccc(N2CCCC2)c(C(=O)Nc2nc(-c3ccc(F)c(F)c3)cs2)c1	2	1	-4	5	-10	/	/
COc1c2ccoc2nc2c(OC)c(O)ccc12	9	-6	6	-13	-7	/	/
Cc1ccccc1C(=O)N[C@H](C(=O)N1CCC[C@H]1C(=O)NCCc1ccccc1Cl)c1ccccc1	/	/	/	-3	/	/	/
